Compound activity deposited in PubChem by University of Kansas High Throughput Screening Laboratory.
Pf apPOL inh = Pf-apPOL inhibitors, biochemical, fluorescence; 210,000 compounds, 0.25% hits; inhibition, % at 10 µM; AID 1794808, 2022; Recombinant Pf-apPOL, molecular beacon fluorescence, 1.5 h
mHTT CaM bind = mutant huntingtin-calmodulin interaction inhibitors – biochemical, AlphaScreen, primary screen | P42858 | AlphaScreen His-mHTT/GST-CaM binding, luminescence | inhibition, % at 15 µM | 190,000 compounds, 3.6% hits
Of the large screens only hits and unclear results are named; the others gave an inactive call. Rows were chosen to be rich in hits. Some 3.5% of all compounds tested hit in one or more screens of this group. Rule as the data show it: active = inhibition above about 50%; inactive = the rest.

O=c1cc(CSc2nc3ccccc3c3nc4ccccc4n23)nc2ccccn12	none
O=C(Nc1cccc(-c2nc3ccccc3o2)c1)c1cccnc1Cl	Pf apPOL inh 74
CCC(C)NC(=O)c1cn(C2CCCC2)c(=O)c2c1c1ccccc1n2C (stereo unspecified)	none
O=C(Nc1nnc(-c2ccco2)o1)c1cnccn1	none
COCCn1cc2c3c(cccc31)CN(C(=O)c1ccc(F)cc1)CC2	mHTT CaM bind 64
Cc1nc(C)n(CC(O)COc2ccc(-c3ccccc3)cc2)n1 (stereo unspecified)	none
COc1cccc(NC(=O)C2CC(=O)N(CCc3c[nH]c4ccc(Cl)cc34)C2)c1 (stereo unspecified)	none
COCCNC(=O)c1cnn2c(C)c(Cc3ccc(F)cc3)c(C)nc12	none
Cc1cc(C)n(S(=O)(=O)c2ccc(Cl)c(Cl)c2)n1	none
CCOc1ccccc1NC(=O)c1c(NCc2sccc2C)sc2c1CCC2	none
COc1ccc(C=C2SC(=S)N(CCC(=O)O)C2=O)c(OC)c1	none
O=C(N1CCN(c2ccccc2)CC1)C(Cl)(Cl)Cl	none
CC(C)n1cc2cc(C(=O)N(C)C)sc2c1	none
O=C1CC2(CCN(C(=O)Cc3cccs3)CC2)Oc2ccccc21	none
CCOC(CNc1ncnc2sc(C)c(C)c12)OCC	none
Cc1cc(C)cc(NC(=O)Cc2nc(-c3ccccc3)n[nH]2)c1	none
Cc1nnc2ccc(-c3cccc(NC(=O)c4cc(Br)ccc4Cl)c3)nn12	mHTT CaM bind 57
COc1ccc(O)c(C2=NC3(CCN(C(C)C)CC3)NC(c3ccccc3O)C2)c1 (stereo unspecified)	none
Cc1oc2ccn(Cc3cccc(F)c3)c(=O)c2c1C(=O)N1CCCCC1	none
Cc1ccc(S(=O)(=O)N2CCC(C(=O)NC(C)(C)C)CC2)cc1	none
CCOc1ccc(NC(=O)CCN2CCN(C3c4ccccc4-c4ccccc43)CC2)cc1	none
O=C(NCCCN1CCCc2ccccc21)C1CCc2nc(N3CCOCC3)ncc2C1 (stereo unspecified)	none
O=C1OC(c2cccc([N+](=O)[O-])c2)=N/C1=C\c1ccc(I)cc1	none
CCn1ccc(C(=O)N2CCCC2c2nc(-c3cccc(C(F)(F)F)c3)no2)n1 (stereo unspecified)	mHTT CaM bind 88
COc1ccc2[nH]cc(CCN3CC(C(=O)Nc4ccc(F)c(Cl)c4)CC3=O)c2c1 (stereo unspecified)	mHTT CaM bind 55
CC(=O)Nc1ccc(SC[C@H](CC(C)C)N2CCN(CCc3ccccc3)CCC2=O)cc1	none
Nc1ccc(-c2nc3ccc(-c4ccc5nc(-c6ccc(N)cc6)[nH]c5c4)cc3[nH]2)cc1	mHTT CaM bind 100
O=C(CCc1ccccc1)NC(c1cccs1)c1cc(Cl)c2cccnc2c1O (stereo unspecified)	none
COc1ccc(C(C(=O)Nc2ccc3c(c2)OCO3)N(C)C(=O)Cc2c[nH]c3ccccc23)cc1 (stereo unspecified)	mHTT CaM bind 75
C=CCNCCOc1ccc(Br)cc1C	mHTT CaM bind 53.8
O=C1CC(C(=O)N2CCN(Cc3ccccc3)CC2)CN1CCc1c[nH]c2ccc(F)cc12 (stereo unspecified)	mHTT CaM bind 55
Cc1cc(C)c(O)c(N=Cc2cc3c(cc2[N+](=O)[O-])OCO3)c1	mHTT CaM bind 52
O=C(Nc1nnc(C23CC4CC(CC(C4)C2)C3)s1)C1CCCCC1	none
O=S(=O)(c1ccc2[nH]c3c(c2c1)CCCCC3)N1CCCCC1	mHTT CaM bind 76
Cc1c(Cl)cccc1NC(=O)C1CCc2nc(N3CCOCC3)ncc2C1 (stereo unspecified)	none
COc1ccc(CC(=O)Nc2c3c(nn2-c2ccc(OC)cc2)CSC3)cc1	none
COc1ccc(NC(=O)N2CCn3cccc3C2C)cc1OC (stereo unspecified)	none
COc1cc(CN2CCCCCC2)cc(I)c1O	none
CCNc1cc(N2CCCC(CCC(=O)Nc3ccc(OCC)cc3)C2)ncn1 (stereo unspecified)	none
CC(C)=C1SC(=O)N(CC(=O)Nc2ccc(S(N)(=O)=O)cc2)C1=O	none
Cc1nc(-c2ccc(C(=O)NCc3ccccc3)cc2)cs1	none
CCc1cccc(C)c1-n1nnnc1C(C)(C)Nc1ccccc1	none
O=C(NCCc1nnc2ccc(SCc3ccccn3)nn12)c1ccccc1	none
Cc1ccc2[nH]cc(CCN3CC(C(=O)Nc4cc(Cl)ccc4C)CC3=O)c2c1 (stereo unspecified)	none
Cn1ncc(N2CCCC(C(=O)NCc3ccc(F)cc3F)C2)cc1=O (stereo unspecified)	none
COc1ccc(N2CCCS2(=O)=O)cc1NC(=O)c1ccccc1C(F)(F)F	none
O=C(/C=C/c1ccc2c(c1)OCO2)NCCSc1c[nH]c2ccccc12	none
CCOc1ccc(C2=NC3(CCN(C)CC3)NC(c3cc(Cl)ccc3O)C2)cc1 (stereo unspecified)	none
CC(=O)Oc1ccc2c(c1)OC(=Cc1ccccc1Br)C2=O	none
C=CCn1c(=O)c2c(ncn2CC)n(-c2ccc(C(C)C)cc2)c1=O	none
Nc1cccc(-c2nc3ccc(-c4ccc5nc(-c6cccc(N)c6)[nH]c5c4)cc3[nH]2)c1	mHTT CaM bind 97
O=C(Nc1nc(-c2nc3ccccc3s2)cs1)c1c(F)cccc1F	none
O=C(Nc1nnc(C2CC(=O)N(c3ccccc3)C2)o1)c1ccccc1 (stereo unspecified)	none
COc1ccc(Cl)cc1NC(=O)CCN1CCN(C)CC1	Pf apPOL inh 55
CC1CCN(Cc2ccc(C(=O)NCC3CCCO3)cc2)CC1 (stereo unspecified)	none
Cc1ccc(OCC(O)CNC(C)C)cc1 (stereo unspecified)	none
C=C1CCN([C@@H](CC(C)C)C(=O)NCc2ccc(Cl)cc2)S(=O)(=O)c2ccccc21	mHTT CaM bind 70
Cn1cc(C(c2ccco2)c2cn(C)c3ccccc23)c2ccccc21	mHTT CaM bind 58
COc1ccc(NC(=O)N2CC3CCCN3c3ccccc32)c(OC)c1 (stereo unspecified)	mHTT CaM bind 90
O=C(c1cc2nc(-c3ccc(Br)cc3)cc(C(F)(F)F)n2n1)N1CCOCC1	none
O=C(Nc1ccc2c(c1)OCO2)C1CCN(c2cncnc2N2CCCCC2)CC1	none
Cn1nc(C(=O)NCc2ccc(F)cc2)c2c1CCN(C(=O)c1ccccc1Cl)C2	mHTT CaM bind 55
Cc1nc(C(=O)NC(C)C)c(C)n1C1CCN(C)CC1	none
O=C(Nc1ccc2oc(-c3ccccc3Cl)nc2c1)c1ncn[nH]1	Pf apPOL inh 58, mHTT CaM bind 77
CCCc1cc(C2CCCN2C(=O)Nc2ccc3c(c2)OCO3)no1 (stereo unspecified)	none
CC(=O)N1CCC2(CC1)N=C(c1ccc(C)cc1C)CC(c1cc(Cl)ccc1O)N2 (stereo unspecified)	mHTT CaM bind 88
C=CCN1CN(C(=O)c2ccccc2)Cc2c1sc1c2CCCC1	none
O[C@H]1CN(CC2CCCCC2)[C@@H](c2ccccc2)C[C@@H]1n1cc(C2CC2)nn1	mHTT CaM bind 70
Cc1ccc(-c2ccc(CN3C(CC(C)C)C(=O)N(Cc4cn(CCC5OCCO5)nn4)CCS3(=O)=O)cc2)cc1 (stereo unspecified)	none
